CYP2C9 activ – activators of human CYP2C9. recombinant CYP2C9, luciferin-H conversion, luminescence; stronger effect = higher value; factor 1 = untreated enzyme, 0 = blocked. activation factor at 5 µM. 1.4% of 96,000 active. AID 1024;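 active means activation factor of 2 or more for CYP2C9 at a 5 µM dose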;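 further: 0 = sulfaphenazole-blocked wells and 1 = vehicle-only wells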
CYP2C19 act – increases human CYP2C19 enzyme activity. activation factor at 5 µM. AID 1025. recombinant CYP2C19, luciferin-H EGE luminescence; stronger effect = higher value; 0 = fully inhibited enzyme, 1 = untreated enzyme. 96,000 tested, under 10 active. P33261;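 active means activation factor of at least 2 at 5 µM in the primary screen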;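 further: 0 = wells with 2.5 mM tranylcypromine and 1 = vehicle-only wells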
CYP2C9 inhib – blocks human cytochrome P450 2C9. CYP2C9 Supersomes, luciferin-H conversion, luminescence. inhibition, % at 5 µM. 20% of 96,000 active;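 active means blocking of liver enzyme CYP2C9 beyond about 50% at 5 µM, limit read from the data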
EphB4 antag – antagonists of human EphB4-ephrin-B2 interaction | EphB4 LBD / TNYL-RAW-Alexa532 peptide, fluorescence polarization | P54760 | 0.15% of 97,000 active | inhibition, % at 7 µM;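 active means inhibition above the screen-wide mean inhibition plus 3 SD, cut at about 15% in these data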;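 further: 0% = DMSO wells and 100% = excess unlabeled TNYL-RAW peptide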
Target sequence (P54760 whole entry, looked up, the tested form may be a part): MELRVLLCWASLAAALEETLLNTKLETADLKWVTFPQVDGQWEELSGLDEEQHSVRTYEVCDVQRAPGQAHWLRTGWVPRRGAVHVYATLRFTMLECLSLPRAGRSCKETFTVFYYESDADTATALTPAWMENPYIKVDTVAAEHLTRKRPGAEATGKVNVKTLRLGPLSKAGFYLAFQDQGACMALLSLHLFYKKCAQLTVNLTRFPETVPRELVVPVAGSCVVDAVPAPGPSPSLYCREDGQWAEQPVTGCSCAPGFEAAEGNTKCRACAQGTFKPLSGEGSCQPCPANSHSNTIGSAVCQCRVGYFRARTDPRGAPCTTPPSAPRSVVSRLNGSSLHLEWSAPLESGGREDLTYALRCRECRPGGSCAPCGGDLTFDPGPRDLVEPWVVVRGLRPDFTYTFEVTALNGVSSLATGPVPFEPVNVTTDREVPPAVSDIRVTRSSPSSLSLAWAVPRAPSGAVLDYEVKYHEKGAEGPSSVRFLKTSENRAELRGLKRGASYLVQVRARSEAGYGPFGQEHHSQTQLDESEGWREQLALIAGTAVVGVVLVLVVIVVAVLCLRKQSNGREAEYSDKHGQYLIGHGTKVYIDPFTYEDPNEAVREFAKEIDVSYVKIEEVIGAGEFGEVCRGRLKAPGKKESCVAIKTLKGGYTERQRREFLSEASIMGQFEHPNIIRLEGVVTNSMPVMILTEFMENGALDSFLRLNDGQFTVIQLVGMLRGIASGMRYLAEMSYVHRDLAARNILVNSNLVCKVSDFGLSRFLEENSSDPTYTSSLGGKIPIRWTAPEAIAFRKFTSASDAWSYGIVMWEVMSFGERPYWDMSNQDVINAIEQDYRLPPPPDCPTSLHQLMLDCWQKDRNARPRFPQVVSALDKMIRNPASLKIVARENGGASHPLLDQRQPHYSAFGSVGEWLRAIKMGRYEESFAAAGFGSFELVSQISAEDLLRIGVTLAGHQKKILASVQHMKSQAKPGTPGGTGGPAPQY
CYP2C19 inhib – inhibitors of human CYP2C19; 21% of 96,000 active; P33261; inhibition, % at 5 µM; CYP2C19 Supersomes, luciferin-H EGE luminescence, 30 min;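 active means CYP2C19 inhibition above a set limit at 5 µM in the primary screen, cut at about 50% in these data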;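 further: plate controls were negative control wells for no effect and 2.5 mM tranylcypromine positive control for full effect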
* marks the source's active call; other numbers are inactive results; · = not tested or not shown; ! = repeats disagree. The list is not random: actives were taken first. Their share in the collection is about 27%.

SMILES	CYP2C9 activ	CYP2C19 act	CYP2C9 inhib	EphB4 antag	CYP2C19 inhib
CC(CCc1ccccc1)NC(=O)C1CCN(S(=O)(=O)N2CCCCC2)CC1 (stereo not drawn)	0.8	0.9	22.6	-3.6	11.2
Clc1ccc(Oc2cccc(/C=N/n3cnnc3)c2)cc1	0.3	0.1	65.5*	5.6	90.8*
CC(C)NC(=O)C1CCCN(S(=O)(=O)c2cccs2)C1 (stereo not drawn)	1	0.4	1.7	-3.7	58.0*
Cc1ccc(OC(C)C(=O)Nc2ccc(S(=O)(=O)Nc3cc(C)on3)cc2)cc1 (stereo not drawn)	0.9	1	11.2	1.6	2.4
CC1=C(C(=O)Nc2cccnc2)C(c2cccnc2)n2nc(-c3cccs3)nc2N1 (stereo not drawn)	0.5	0.8	47.0	-0.6	23.8
N#Cc1c(N)nc(SCc2ccncc2)c(C#N)c1-c1cccs1	0.2	0.4	83.5*	·	57.6*
Nn1cnnc1SC1CCCCC1NS(=O)(=O)c1ccccc1 (stereo not drawn)	0.9	0.2	10.9	-0.5	81.1*
C=CCn1c(CCNC(=O)C(C)(C)C)nc2ccccc21	0.9	0.6	7.5	·	39.5
Cc1ccccc1OCC(=O)Nc1ccccc1N1CCCCC1	1	0.8	4.4	1.4	16.6
CCOc1ccc(C(=O)NCC(C)C)cc1	1.2	1.1	-19.9	-1.6	-13.3
Cc1cccc(-c2nnc(SCc3ccccc3)o2)c1	1.1	0.9	-9.6	2.4	9.3
Cc1cccc(Cn2cnc3c(nnn3Cc3ccc(F)cc3)c2=O)c1	2.5*	0.4	-152.9	1.8	57.9*
Cc1cc(C(=O)CSc2nnnn2-c2ccc(Cl)cc2)c(C)n1CC1CCCO1 (stereo not drawn)	0.9	0.4	12.1	-8.8	64.4*
CSc1ccc(C(=S)N2CCN(Cc3ccccc3)CC2)cc1	0.6	0.5	41.0	6.4	52.4*
Cc1cc2oc(=O)cc(CN3CCCCC3)c2cc1C(C)C	0.7	0.9	32.3	-3.3	7.4
c1ccc(-c2cn3nc4c(nc3n2)CCCC4)cc1	0.7	0.2	28.7	-4.3	80.8*
COc1ccccc1OCc1ccc(C(=O)N(C)C)o1	1	0.8	4.0	0.0	20.5
COc1ccc(N=C2SC(C(=O)Nc3ccc4c(c3)OCO4)CC(=O)N2C)cc1 (stereo not drawn)	0.3	0.5	72.8*	-3.5	49.3
COc1ccc(C2C(C#N)=C(C)NC3=C2C(=O)CC(C)(C)C3)cc1 (stereo not drawn)	0.3	0.6	65.6*	7.9	36.3
Cc1ccc(S(=O)(=O)N(CC(=O)N/N=C/c2cccc3c2OCCO3)c2ccccc2F)cc1	0.1	0.2	93.6*	-6.2	82.2*
COc1ccc(Cl)cc1NC(=O)CCN1CCN(C)CC1	1.1	1.1	-6.4	-9.7	-5.8
C/C(=N/OCC(=O)Nc1ccc(C)cc1C)c1cccs1	0	0.1	98.4*	5.0	93.4*
O=C(NCc1ccco1)C(c1cccs1)N(Cc1ccccc1)C(=O)Cn1nnc2ccccc21 (stereo not drawn)	0.9	0.7	5.2	-2.7	29.6
Cc1cc(C)c(OCCOCCN2CCNCC2)c(C)c1	0.9	1	6.9	-3.2	1.9
CCCCCCCC1(C)NC(=O)N(c2ccccc2)N1 (stereo not drawn)	0.8	0.4	24.2	0.8	56.8*
SMILES	CYP2C9 activ	CYP2C19 act	CYP2C9 inhib	EphB4 antag	CYP2C19 inhib
O=C(OCc1nc2ccccc2s1)c1ccc(Br)s1	0.9	0.8	12.3	5.5	16.4
CCCc1nc(SCc2ccc(Cl)cc2Cl)n[nH]1	0.7	0.2	27.0	3.4	84.0*
Cc1ccccc1NC(=O)CSC1=C(C#N)C(c2ccsc2)CC(=O)N1 (stereo not drawn)	1.4	0.7	-44.8	9.6	27.4
CCCC(C)C(=O)Nc1ccc(C(N)=O)cc1 (stereo not drawn)	1.2	1.1	-20.2	-1.6	-14.0
O=C(Nc1nc(-c2cc3ccccc3oc2=O)cs1)c1ccc(Br)o1	0.5	0.7	49.4	10.0	25.4
Oc1ccccc1Cn1c(-c2ccccc2O)nc2ccccc21	0.3	0.4	66.4*	6.6	59.6*
CC(C)CNC(=S)NNC(=O)c1csc2ccccc12	1.1	0.8	-7.5	-0.2	23.5
CCOC(=O)CSc1nc2cc(C(=O)NCC3CCCO3)ccc2c(=O)n1Cc1ccco1 (stereo not drawn)	0.3	0.7	72.1*	1.5	25.6
CCN1CCCC1CNc1ncnc2c1[nH]c1ccc(Cl)cc12 (stereo not drawn)	0.7	0.8	31.1	1.8	17.5
O=C(c1ccc2c(c1)OCCO2)C1CCN(S(=O)(=O)c2ccc(F)cc2)CC1	1.1	1	-7.5	2.1	-4.4
O=C(CCn1c(=O)oc2ccccc21)Nc1ccccc1	1.1	0.4	-5.8	2.1	60.7*
Cc1nnc(NC(=O)CSc2nnc(CCc3nc4ccccc4[nH]3)n2C)s1	0.8	1.1	24.4	-4.5	-6.9
CC(C)CCn1nc(C(=O)OC(C)C(=O)NC(N)=O)c2ccccc2c1=O (stereo not drawn)	0.3	0.6	67.1*	1.2	37.3
c1ccc(N2CCN(c3ncnc4c3oc3ccccc34)CC2)cc1	0.9	1	13.5	-0.5	-3.6
Cc1ccccc1-c1nc(-c2cccnc2)no1	0.6	0.4	36.2	2.8	61.5*
CC1(C2(O)CC(c3ccccc3)ON2)CCCCC1 (stereo not drawn)	0.8	0.5	15.7	-3.0	53.7*
COC(=O)C1=C(C)OC(N)=C(C#N)C1c1ccsc1 (stereo not drawn)	·	·	·	-0.3	·
Cc1onc(-c2ccccc2Cl)c1C(=O)Nc1nnc(C(C)C)s1	0.4	0.8	59.3*	·	18.6
O=C(NCc1cccnc1)NC1(c2ccccc2)CC1	1	0.8	-1.5	-8.7	21.9
CC1CCCCC1NC(=O)C1CCN(S(=O)(=O)c2ccc3c(c2)CCC(=O)N3)CC1 (stereo not drawn)	0.8	1.1	16.9	-4.9	-8.1
CCCNC(=O)Cn1cnc2sc(C(=O)Nc3cc(OC)c(OC)c(OC)c3)c(C)c2c1=O	0.5	0.6	48.4	-4.9	37.3
COc1ccccc1/C=C/C=N/N1CCN(Cc2ccc(Cl)cc2)CC1	1.2	0.5	-19.4	1.7	52.4*
CCOc1cc(/C=N\NC(=O)Cc2ccccc2)ccc1OCC(=O)Nc1ccc(C)c(C)c1	0.5	1.1	46.4	-5.8	-13.2
O=C(CN1C(=O)COc2ccccc21)Nc1ccc2c(c1)OCCO2	0.7	0.4	33.2	·	57.1*
Cn1c(=O)cc(SCC(=O)N2CCCC2)c2ccccc21	1.2	1.1	-21.9	·	-5.1
SMILES	CYP2C9 activ	CYP2C19 act	CYP2C9 inhib	EphB4 antag	CYP2C19 inhib
CCCCN(CC)C(=O)CSc1cc(=O)n(C)c2ccccc12	1.3	0.4	-29.8	9.5	64.2*
CCOC(=S)NC(=O)c1sc2ccccc2c1Cl	0.1	1	90.5*	1.7	3.5
O=C(Nc1ccc2nc(SCc3ccc(Cl)cc3)sc2c1)c1ccccc1C(=O)N1CCOCC1	1.1	0.8	-8.9	-2.4	19.8
Cn1cc(-c2nnnn2-c2cccc(C(F)(F)F)c2)c(C(F)(F)F)n1	0.6	0	41.8	-3.1	98.5*
O=C(CCC(=O)c1ccc[nH]1)c1ccc(Cl)cc1	0.9	0.7	11.7	3.3	30.2
COc1cc(S(=O)(=O)NC(C)C)ccc1Cl	2.5*	0.5	-153.7	1.7	53.3*
O=C(Oc1ccc2c(c1)C(=O)c1ccccc1CO2)c1ccccc1	0.3	0.8	73.3*	0.2	16.9
O=C1c2cccnc2C(Nc2ccc(S(=O)(=O)N3CCCCC3)cc2)N1Cc1ccccc1 (stereo not drawn)	0.7	0.9	32.7	-3.7	12.9
C=CCn1c(SCC(=O)Nc2c(C)cccc2C)nnc1-c1cnccn1	0.5	0	46.4	-7.8	99.9*
